In PubChem BioAssay (NCATS):
Results filed as inconclusive are left out. The list shows a part of the results. Activity calls are given as the source filed them. Unless noted, the call rests on the fitted dose curve; in most records, active means well fitted curve in the direction sought with a large enough effect; inconclusive means small, poorly fitted or top-dose-only effect, or another doubt; inactive means no such curve, though single readings can be large; an effect the other way counts as inactive or inconclusive.

Assays:
[1] = molecular target: Tumor susceptibility gene 101 protein (Homo sapiens) (UniProt Q99816); assay: qHTS Assay for Iinhibitors of HIV-1 Budding by Blocking the Interaction of PTAP/TSG101: Hit Validation (AID 651600); further: potency means the concentration at half of the fitted maximal effect; nearly all actives have a fitted effect of over 70% in size
Chain of Tumor susceptibility gene 101 protein (Homo sapiens) (Q99816 whole entry, looked up): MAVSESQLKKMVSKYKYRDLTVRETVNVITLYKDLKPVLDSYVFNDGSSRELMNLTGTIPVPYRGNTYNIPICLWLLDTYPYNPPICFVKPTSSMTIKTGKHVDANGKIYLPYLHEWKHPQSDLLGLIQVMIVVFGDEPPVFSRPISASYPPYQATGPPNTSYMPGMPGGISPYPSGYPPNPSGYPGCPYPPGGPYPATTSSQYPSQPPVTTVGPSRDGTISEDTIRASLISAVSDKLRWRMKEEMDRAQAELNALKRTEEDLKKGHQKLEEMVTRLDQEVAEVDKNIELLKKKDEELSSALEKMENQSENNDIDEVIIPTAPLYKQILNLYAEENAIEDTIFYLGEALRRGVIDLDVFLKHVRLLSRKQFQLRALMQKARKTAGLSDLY
How it was run: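 Measuring PTAP–Tsg101 interaction by FP: protein at 10 uM and fluorescent peptide at 50 nM (final), buffer 10 mM HEPES pH 7.5 with 0.15 M NaCl, 3 mM EDTA, 0.1 mM TCEP, 0.01% Tween 20; 20 min incubation, r.t.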

[2] = molecular target: Luciferin 4-monooxygenase (Photinus pyralis) (UniProt P08659); assay: Biochemical firefly luciferase enzyme assay for NPC (AID 624030); further: nearly all actives have a fitted effect of over 70% in size; further: potency means the concentration at half of the fitted maximal effect;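 on activity change, negative = inhibition: purified P. pyralis luciferase at 10 nM with luciferin and ATP substrate; 0% = DMSO and -100% = full luciferase inhibition by PTC124 control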
Chain of Luciferin 4-monooxygenase (Photinus pyralis) (P08659 whole entry, looked up): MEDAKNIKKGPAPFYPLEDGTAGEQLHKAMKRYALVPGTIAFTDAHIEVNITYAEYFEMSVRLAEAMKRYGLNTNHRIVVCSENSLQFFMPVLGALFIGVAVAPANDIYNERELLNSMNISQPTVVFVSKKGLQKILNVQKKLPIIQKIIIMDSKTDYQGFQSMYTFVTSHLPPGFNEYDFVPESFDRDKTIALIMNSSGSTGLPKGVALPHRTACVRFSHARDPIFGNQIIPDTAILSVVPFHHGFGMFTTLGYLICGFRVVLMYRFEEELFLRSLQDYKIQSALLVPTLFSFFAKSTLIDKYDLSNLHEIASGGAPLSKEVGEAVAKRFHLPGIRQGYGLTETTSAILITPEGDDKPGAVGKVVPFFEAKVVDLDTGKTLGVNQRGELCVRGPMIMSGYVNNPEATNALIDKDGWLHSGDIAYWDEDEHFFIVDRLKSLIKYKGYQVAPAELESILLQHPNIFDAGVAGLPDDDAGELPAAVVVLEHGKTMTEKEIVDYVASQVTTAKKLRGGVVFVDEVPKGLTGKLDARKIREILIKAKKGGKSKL
How it was run: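 Counter-screen for direct inhibition of the luciferase enzyme by approved-drug library compounds, run at 10 nM enzyme in 50 mM Tris acetate (final). Luminescence was read within 5 min of enzyme-buffer addition and normalized to PTC124 versus DMSO (0%).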

[3] = qHTS screen for small molecules that inhibit ELG1-dependent DNA repair: Hit Confirmation in Cell-Based Luciferin Assay (AID 624247); settings: cell-free firefly luciferase luminescence counter-screen, ViewLux; further: potency means the concentration at half of the fitted maximal effect
How it was run: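 Luciferin substrate reagent dispensed first, then compounds or DMSO vehicle pin-transferred, then luciferase enzyme added; luminescence read on a CCD-based plate reader.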

[4] = molecular target: ATPase family AAA domain-containing protein 5 (Homo sapiens) (UniProt Q96QE3); assay: HTS assay for small molecules that inhibit ELG1-dependent DNA repair in human embryonic kidney (HEK293T) cells expressing luciferase-tagged ELG1: Hit Confirmation (AID 624248); settings: HEK293T ELG1-luciferase levels, luminescence; cells co-treated with 5-fluorouridine; further: potency means the concentration at half of the fitted maximal effect; nearly all actives have a fitted effect of over 55% in size
Chain of ATPase family AAA domain-containing protein 5 (Homo sapiens) (Q96QE3 whole entry, looked up, the tested form may be a part): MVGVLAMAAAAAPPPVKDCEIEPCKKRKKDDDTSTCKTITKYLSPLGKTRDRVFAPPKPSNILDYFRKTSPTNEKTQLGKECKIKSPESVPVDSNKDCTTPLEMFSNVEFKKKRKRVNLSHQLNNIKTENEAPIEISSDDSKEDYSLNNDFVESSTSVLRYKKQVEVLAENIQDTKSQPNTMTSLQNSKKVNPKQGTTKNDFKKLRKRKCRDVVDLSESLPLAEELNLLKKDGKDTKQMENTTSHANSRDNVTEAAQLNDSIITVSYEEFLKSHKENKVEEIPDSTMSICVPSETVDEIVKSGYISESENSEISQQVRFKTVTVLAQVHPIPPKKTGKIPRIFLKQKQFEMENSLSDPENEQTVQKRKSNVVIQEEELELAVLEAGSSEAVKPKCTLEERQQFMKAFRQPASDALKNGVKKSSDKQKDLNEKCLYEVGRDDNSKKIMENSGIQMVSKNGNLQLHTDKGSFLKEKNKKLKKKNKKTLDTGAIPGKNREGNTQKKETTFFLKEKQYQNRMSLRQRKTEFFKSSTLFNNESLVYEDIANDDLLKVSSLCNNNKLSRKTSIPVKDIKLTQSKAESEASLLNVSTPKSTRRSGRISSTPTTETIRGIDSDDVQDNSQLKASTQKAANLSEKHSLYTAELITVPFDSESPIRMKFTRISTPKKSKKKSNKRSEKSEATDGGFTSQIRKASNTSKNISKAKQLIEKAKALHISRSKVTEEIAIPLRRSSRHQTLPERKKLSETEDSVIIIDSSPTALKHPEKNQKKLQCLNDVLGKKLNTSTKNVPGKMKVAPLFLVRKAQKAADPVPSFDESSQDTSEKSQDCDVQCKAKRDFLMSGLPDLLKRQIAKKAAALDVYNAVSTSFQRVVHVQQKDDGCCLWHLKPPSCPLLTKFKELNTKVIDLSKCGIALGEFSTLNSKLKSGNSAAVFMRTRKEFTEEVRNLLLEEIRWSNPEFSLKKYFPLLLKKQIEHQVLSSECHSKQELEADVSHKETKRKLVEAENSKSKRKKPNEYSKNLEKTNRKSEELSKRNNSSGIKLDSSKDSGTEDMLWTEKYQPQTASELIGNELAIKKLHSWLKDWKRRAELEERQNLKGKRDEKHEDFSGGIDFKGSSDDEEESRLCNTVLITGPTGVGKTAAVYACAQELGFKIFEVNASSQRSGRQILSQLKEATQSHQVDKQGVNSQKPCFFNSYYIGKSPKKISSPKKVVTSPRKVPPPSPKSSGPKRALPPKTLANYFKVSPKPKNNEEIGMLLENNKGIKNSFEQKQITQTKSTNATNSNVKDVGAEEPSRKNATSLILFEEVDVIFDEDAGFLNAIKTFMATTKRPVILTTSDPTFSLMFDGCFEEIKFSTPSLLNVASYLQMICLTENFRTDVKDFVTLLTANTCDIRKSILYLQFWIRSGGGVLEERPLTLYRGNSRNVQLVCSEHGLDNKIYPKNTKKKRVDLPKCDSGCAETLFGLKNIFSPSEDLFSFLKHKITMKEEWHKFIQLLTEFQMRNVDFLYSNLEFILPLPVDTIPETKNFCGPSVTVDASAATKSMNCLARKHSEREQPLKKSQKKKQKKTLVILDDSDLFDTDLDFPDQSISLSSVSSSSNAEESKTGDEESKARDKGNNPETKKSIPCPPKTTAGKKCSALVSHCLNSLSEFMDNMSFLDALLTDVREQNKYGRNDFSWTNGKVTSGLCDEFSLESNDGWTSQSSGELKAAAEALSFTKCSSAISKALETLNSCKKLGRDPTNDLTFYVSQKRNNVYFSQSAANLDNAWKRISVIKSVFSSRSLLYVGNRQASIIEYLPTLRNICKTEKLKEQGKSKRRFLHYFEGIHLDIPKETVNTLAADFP
How it was run: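 Cells (2,000/well) received 5-Fluorouridine plus pin-transferred compound or DMSO and were incubated 16 hr at 37 °C, 5% CO2. Luciferase activity was read by ONE-Glo luminescence after 30 min at room temperature; inhibitors suppress the signal.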

[5] = molecular target: ATPase family AAA domain-containing protein 5 (Homo sapiens) (UniProt Q96QE3); assay: qHTS screen for small molecules that inhibit ELG1-dependent DNA repair in human embryonic kidney (HEK293T) cells expressing luciferase-tagged ELG1: Hit Confirmation using MMS Stimulated ELG1 (AID 624249); settings: HEK293T luciferase-tagged ELG1 level; further: potency means the concentration at half of the fitted maximal effect; nearly all actives have a fitted effect of over 60% in size
How it was run: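 Seed HEK293T ELG1-luc cells (2,000/well). Add compounds at ~5 h, then MMS to 10 µM final. Incubate 16 h. Measure luciferase using Amplight.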

[6] = qHTS screen for small molecules that inhibit ELG1-dependent DNA repair: Hit Confirmation with MMS Viability (AID 624251); settings: Cell viability with MMS; further: potency means the concentration at half of the fitted maximal effect; nearly all actives have a fitted effect of over 60% in size
How it was run: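 ELG1-luc HEK293T cells were plated, then about 5 h later received compounds by pin transfer plus MMS at 10 µM final. Viability was read by CellTiter-Glo luminescence after 16 h.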

[7] = S16 Schwann cell PMP22 intronic element firefly luciferase assay (AID 624032); further: nearly all actives have a fitted effect of over 30% in size; further: potency means the concentration at half of the fitted maximal effect;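 on activity change, negative = inhibition: plate controls were DMSO for no effect and PTC124 positive control mean for full effect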
How it was run: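 Rat S16 Schwann cells stably carrying a PMP22 intronic element-driven Fluc reporter were seeded overnight, then exposed to compounds for 24 h at 37 °C. Luminescence was normalized to PTC124 (positive control) and DMSO (0% activity).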

[8] = S16 Schwann cell PMP22 intronic element beta-lactamase assay (AID 624044; calls by dose curve; further: potency means the concentration at half of the fitted maximal effect; nearly all actives have a fitted effect of over 15% in size); settings: S16 rat Schwann cells, PMP22 element beta-lactamase FRET, 24 h; ratio activity, negative = inhibition: at 38.3 µM (top of the series)
How it was run: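 Rat S16 Schwann cells with beta-Lac driven by a PMP22 intronic element, compound-treated 24 h at 37 °C. LiveBLAzer FRET B/G read: 460 nm normalized to potassium clavulanate vs DMSO; 535 nm FRET as viability; concentration-effect curves classified.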

[9] = qHTS Assay for Identifying Gametocytocidal Compounds (AID 743244); further: potency means the concentration at half of the fitted maximal effect; settings: P. falciparum 3D7 stage III-V gametocytes, alamarBlue, 72 h; max response: stronger effect = lower value
How it was run: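 Late gametocytes (III–V), P. falciparum 3D7; 72 h drug, then 24 h alamarBlue; resazurin reduction read by fluorescence.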

[10] = molecular target: Cytochrome P450 2C9 (Homo sapiens) (UniProt P11712); assay: qHTS Assay for Inhibitors and Substrates of Cytochrome P450 2C9 (AID 883); further: nearly all actives have a fitted effect of over 60% in size; further: potency means the concentration at half of the fitted maximal effect; on activity change, negative = inhibition: on the % scale 0 is the no-effect control and ±100 the full control effect
Chain of Cytochrome P450 2C9 (Homo sapiens) (P11712 whole entry, looked up): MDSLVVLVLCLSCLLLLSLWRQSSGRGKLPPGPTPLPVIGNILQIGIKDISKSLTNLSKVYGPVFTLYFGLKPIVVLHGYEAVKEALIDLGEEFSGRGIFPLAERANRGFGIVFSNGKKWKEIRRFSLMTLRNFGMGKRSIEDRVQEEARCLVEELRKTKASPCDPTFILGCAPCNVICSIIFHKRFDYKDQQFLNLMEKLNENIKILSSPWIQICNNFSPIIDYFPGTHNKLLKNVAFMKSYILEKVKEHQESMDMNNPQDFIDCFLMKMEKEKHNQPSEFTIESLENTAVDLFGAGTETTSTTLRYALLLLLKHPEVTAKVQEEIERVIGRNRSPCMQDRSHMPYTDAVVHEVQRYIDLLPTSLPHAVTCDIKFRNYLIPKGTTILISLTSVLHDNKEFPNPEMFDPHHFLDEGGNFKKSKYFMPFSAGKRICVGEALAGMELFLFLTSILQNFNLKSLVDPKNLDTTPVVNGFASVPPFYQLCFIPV
How it was run: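 Human CYP2C9 (10nM) hydroxylated Luciferin-H (100uM, at its KM) to luciferin in 25mM KPO4. Compound was preincubated 10 min at 37C, then NADPH regeneration started a 60 min reaction at 37C. Luminescence was read after detection reagent, normalized to 57uM sulphaphenazole.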

[11] = qHTS assay for small molecule activators of the nuclear factor-kappa B (NF-kB) signaling pathway (AID 651749; active means well fitted activation curve with a large enough effect in the signal ratio; the % refers to the signal ratio; further: potency means the concentration at half of the fitted maximal effect); settings: NF-kB-bla ME-180 cells, beta-lactamase FRET ratio, 16 h; activation: stronger effect = higher value
How it was run: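 ME-180 cells stably carrying a beta-lactamase reporter under an NF-kB response element were exposed to compound or DMSO vehicle for 16 hr at 37C, 5% CO2. Pathway activation was read by FRET, since reporter expression disrupts FRET.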

[12] = qHTS profiling for inhibitors of Plasmodium falciparum (3D7) proliferation (AID 743322);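 further: infected erythrocytes exposed to compound for 72 h before lysis; 100% = DMSO vehicle wells and 0% = 0.29 µM artemisinin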; settings: P. falciparum 3D7 proliferation; at 28.7 µM (top of the series) unless noted
How it was run: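 Erythrocytes infected with P. falciparum (0.3% parasitemia, 2.5% hematocrit) incubated with compounds 72 h at 37 C, 5% CO2. Lysis with saponin/Triton buffer containing SYBR Green I, overnight at room temperature in the dark; DNA fluorescence (485/535 nm) normalised to 0.29 uM artemisinin and DMSO.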

[13] = qHTS profiling for inhibitors of Plasmodium falciparum (DD2) proliferation (AID 743323; call rule not given here); settings: lower = more inhibition; at 28.7 µM (top of the series) unless noted
How it was run: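 P. falciparum Dd2-infected erythrocytes (0.3% parasitemia, 2.5% hematocrit) exposed 72 h at 37 C, 5% CO2. Lysis with SYBR Green, overnight at room temperature, fluorescence 485/535 nm; normalized to 0.29 uM artemisinin and DMSO.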

[14] = qHTS profiling for inhibitors of Plasmodium falciparum (HB3) proliferation (AID 743324); settings: Plasmodium falciparum HB3 blood-stage proliferation; at 28.7 µM (top of the series) unless noted;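 further: 100% = DMSO vehicle wells and 0% = artemisinin-treated control wells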
How it was run: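 P. falciparum HB3 grown in erythrocytes (0.3% parasitemia, 2.5% hematocrit final) with compound for 72 h at 37 C, 5% CO2. Parasite DNA detected by SYBR Green after saponin/triton lysis overnight; normalized to 0.29 uM artemisinin and DMSO.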

[15] = molecular target: Cytochrome P450 3A4 (Homo sapiens) (UniProt P08684); assay: qHTS Assay for Inhibitors and Substrates of Cytochrome P450 3A4 (AID 884); further: potency means the concentration at half of the fitted maximal effect; nearly all actives have a fitted effect of over 50% in size
Chain of Cytochrome P450 3A4 (Homo sapiens) (P08684 whole entry, looked up): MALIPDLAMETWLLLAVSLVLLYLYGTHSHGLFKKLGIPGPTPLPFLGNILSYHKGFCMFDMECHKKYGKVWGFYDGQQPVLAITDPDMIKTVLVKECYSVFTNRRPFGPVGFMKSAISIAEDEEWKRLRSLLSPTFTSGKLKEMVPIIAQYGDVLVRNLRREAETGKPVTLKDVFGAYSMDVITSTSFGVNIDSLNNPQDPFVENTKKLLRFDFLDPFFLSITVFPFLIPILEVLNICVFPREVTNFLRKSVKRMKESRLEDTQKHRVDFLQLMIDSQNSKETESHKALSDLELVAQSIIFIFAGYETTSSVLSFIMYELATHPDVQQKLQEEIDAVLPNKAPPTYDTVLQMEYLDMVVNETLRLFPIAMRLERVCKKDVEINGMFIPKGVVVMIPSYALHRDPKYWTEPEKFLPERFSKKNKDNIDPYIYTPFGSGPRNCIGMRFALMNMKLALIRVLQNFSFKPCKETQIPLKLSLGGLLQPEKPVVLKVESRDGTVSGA
How it was run: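 20 nM human CYP3A4 with 25 uM Luciferin-PPXE (at KM) in 200 mM KPO4, preincubated 10 min with compound; NADPH regeneration started a 60 min RT reaction. Luciferin detected by luminescence, normalized to 57 uM ketoconazole as full inhibition.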

[16] = molecular target: Cytochrome P450 3A4 (Homo sapiens) (UniProt P08684); assay: qHTS Assay for Activators of Cytochrome P450 3A4 (AID 885); further: nearly all actives have a fitted effect of over 65% in size
How it was run: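 Human CYP3A4 (20 nM) with Luciferin-PPXE at 25 uM (its KM) in 200 mM KPO4; 10 min compound preincubation, then NADPH regeneration and 60 min reaction at RT. Luciferin read by luminescence; normalized to 57 uM ketoconazole full inhibition.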

[17] = molecular target: Cytochrome P450 2D6 (Homo sapiens) (UniProt P10635); assay: qHTS Assay for Inhibitors and Substrates of Cytochrome P450 2D6 (AID 891);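 further: luciferin methyl ether substrate demethylated by CYP2D6 with NADPH regeneration; on the % scale 0 is the no-effect control and ±100 the full control effect; nearly all actives have a fitted effect of over 60% in size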
Chain of Cytochrome P450 2D6 (Homo sapiens) (P10635 whole entry, looked up): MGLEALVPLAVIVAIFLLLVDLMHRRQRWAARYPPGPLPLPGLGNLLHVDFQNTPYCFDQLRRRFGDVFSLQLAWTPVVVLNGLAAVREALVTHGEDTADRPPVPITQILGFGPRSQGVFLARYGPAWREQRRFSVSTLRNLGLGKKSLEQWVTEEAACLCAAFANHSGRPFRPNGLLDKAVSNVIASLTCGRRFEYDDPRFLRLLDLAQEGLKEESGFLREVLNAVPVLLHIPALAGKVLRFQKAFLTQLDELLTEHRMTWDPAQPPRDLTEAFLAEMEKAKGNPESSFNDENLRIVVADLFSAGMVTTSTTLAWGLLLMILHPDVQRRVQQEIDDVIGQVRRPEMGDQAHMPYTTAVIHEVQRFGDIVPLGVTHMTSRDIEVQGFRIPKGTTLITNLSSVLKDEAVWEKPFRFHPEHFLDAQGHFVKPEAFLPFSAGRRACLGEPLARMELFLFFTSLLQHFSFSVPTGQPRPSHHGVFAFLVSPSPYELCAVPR
How it was run: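 Human CYP2D6 (5 nM) with 30 uM Luciferin-ME EGE (at Km) in 100 mM KPO4, compound preincubated 10 min, then NADPH regeneration system for 60 min at room temperature. Luciferin read by luminescence; normalized to 1.43 uM quinidine.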

Nc1ccc2c3c(cccc13)-c1ccccc1-2
Potency [1]: 9.19 µM (active)

O=C1OC(c2cc(I)c(O)c(I)c2)(c2cc(I)c(O)c(I)c2)c2ccccc21
Potency [2]: 32.2 µM (active)

CN1[C@@H]2CC[C@H]1CC(OC(=O)C(CO)c1ccccc1)C2 (some centres not stated)
Potency [2]: inactive

CC(=O)[O][Sn]([c]1ccccc1)([c]1ccccc1)[c]1ccccc1
Potency [3]: 1.99 µM (active) | Potency [4]: 1.58 µM (active) | Potency [5]: 0.281 µM (active) | Potency [6]: 0.281 µM (active)

CC1OC(OC2C(O)CC(OC3C(O)CC(OC4CCC5(C)C(CCC6C5CCC5(C)C(C7=CC(=O)OC7)CCC65O)C4)OC3C)OC2C)CC(O)C1O (configuration not stated)
Potency [7]: 10.2 µM (active)

Cc1cn([C@H]2C[C@H](O)[C@@H](CO)O2)c(=O)[nH]c1=O
Potency [7]: inactive

C[C@]12CCC(=O)C=C1CC[C@H]1C2CC[C@@]2(C)[C@@H]1CC[C@]2(C)O (some centres not stated)
Potency [2]: inactive

C[C@]12O[C@H](C[C@]1(O)CO)n1c3ccccc3c3c4c(c5c6ccccc6n2c5c31)CNC4=O
Potency [8]: 7.07 µM (active) | Potency [9]: 2.51 µM (active)

C[C@]12C=CC(=O)N[C@@H]1CC[C@@H]1C2CC[C@]2(C)C(C(=O)Nc3cc(C(F)(F)F)ccc3C(F)(F)F)CC[C@@H]12 (some centres not stated)
Potency [7]: 16.1 µM (active)

Cc1ncc(C[n+]2csc(CCOP(=O)(O)O)c2C)c(N)n1
Potency [7]: 7.21 µM (active)

C#C[C@]1(OC(=O)CCCCCC)CC[C@H]2C3CCC4=CC(=O)CC[C@@H]4[C@H]3CC[C@@]21C (some centres not stated)
Potency [2]: inactive

NC(=O)Oc1ccc(Cc2ccccc2)cc1
Potency [7]: inactive

CCON=C(CC)C1=C(O)CC(c2c(C)cc(C)cc2C)CC1=O (configuration not stated)
Potency [2]: inactive

C[C@H]1[C@@H]2Cc3ccc(O)cc3[C@]1(C)CCN2CCc1ccccc1
Potency [2]: inactive

COc1cccc2c1C(=O)c1c(O)c3c(c(O)c1C2=O)CC(O)(C(C)=NO)CC3OC1CC(N)C(O)C(C)O1 (configuration not stated)
Potency [1]: 10.3 µM (active)

CCOC(=O)c1c(/N=C/c2c(O)n(-c3ccccc3F)c(=S)[nH]c2=O)sc2c1CCCC2
Potency [1]: 16.3 µM (active)

CC(C)[C@@]1(NC(=O)[C@H]2C[C@H]3c4cccc5[nH]cc(c45)C[C@@H]3N(C)C2)O[C@]2(O)[C@H]3CCCN3C(=O)CN2C1=O (tested in a mixture with another compound)
Potency [2]: inactive

C=Cc1c(C)c2cc3nc(cc4[nH]c(cc5nc(cc1[nH]2)C(C)=C5CCC(=O)OC)c(CCC(=O)O)c4C)[C@@]1(C)C3=CC=C(C(=O)OC)[C@H]1C(=O)OC
Potency [9]: 0.894 µM (active)

C[C@H](Br)C(=O)c1ccc2cc(Br)c3ccccc3c2c1
activity change, negative = inhibition [10]: 58.8% [at 11.4 µM] (inactive)

O=C(O[C@@H]1Cc2c(O)cc(O)cc2O[C@@H]1c1cc(O)c(O)c(O)c1)c1cc(O)c(O)c(O)c1
Potency [11]: 12.6 µM (active)

C[C@H]1[C@@H](CCC(=O)Nc2ccc(F)cc2)O[C@@H]2O[C@]3(C)CC[C@@H]4[C@H](C)CC[C@@H]1[C@@]24OO3
remaining parasite growth % (stronger effect = lower value) [12]: -0.086% | activity, percent of control [13]: 0.199% | remaining proliferation (% of control), lower = more inhibition [14]: 0.121%

CC(C)C[C@H](NC(=O)N1CCCCCC1)C(=O)N[C@H](Cc1cn(C)c2ccccc12)C(=O)N[C@H](Cc1ccccn1)C(=O)O
Potency [10]: 6.31 µM (active)

COC(=O)C1C(c2ccccc2)C2C(=O)c3c(OC)cc(OC)cc3O[C@@]12c1ccc(OC)cc1 (some centres not stated)
activity change, negative = inhibition [10]: -4.65% [at 11.4 µM] (inactive) | Potency [15]: 3.98 µM (active) | activity change, positive = activation [16]: -68.8% [at 11.4 µM] (inactive) | activity change, negative = inhibition [17]: -16.4% [at 11.4 µM] (inactive)
